Pf growth 96h – P. falciparum growth inhibition at 96 hours | Potency, µM (top dose mostly 28.7 µM), hits mostly inhibitors | 320,000 tested, 6.9% active | AID 504834 | P. falciparum luciferase reporter growth, 96 h
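Cell-based qHTS: luciferase-tagged P. falciparum in erythrocytes (2% hematocrit, 0.05% parasitemia final) incubated with compounds for 96 hours, 37 C, 5% CO2; luciferase detection reagent then added and luminescence measured.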
HCV inh – blocks hepatitis C virus; Huh7.5.1 HCVcc-Cre infection, luciferase reporter, 44 h; Potency, µM (highest dose often 41.8 µM), most hits filed as inhibitors; 340,000 tested, 3.4% active
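Whole-lifecycle infectious HCVcc-Cre system; cells 1,000/well, compound then virus (~0.5 moi) added 4 h after plating, 44 h culture. Luciferase read 15 sec following 15 min substrate incubation, room temp.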
HCMV antiviral – human cytomegalovirus inhibition; HFF cells, HCMV-luciferase reporter, 72 h; stronger effect = lower value; activity change, negative = inhibition, % at 57.5 µM; 410,000 tested, 4.5% active; AID 1259415; in the data active = activity change below about -60%; inconclusive = no clear call, values can overlap the other calls; inactive = above about -39%
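Screen run at 2 compound doses on HFFs infected with reporter HCMV, MOI 1 PFU/cell. Luciferase activity from cell lysates at 72 h post infection gave inhibition relative to buffer-only and Salinomycin wells.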
Pf growth 48h – P. falciparum growth inhibition at 48 hours (one generation) | P. falciparum luciferase growth in erythrocytes, 48 h | Potency, µM (series often up to 28.7 µM), most hits filed as inhibitors | 310,000 tested, 5.9% active
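In quantitative HTS format, infected erythrocytes bearing luciferase-reporter parasites were treated for a single generation at 37 C. Luminescence after adding detection reagent served as the growth measure.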
Numbers stand for hits; – = inactive; ? = inconclusive; · = not tested or not shown; + = active, no number; ! = not confirmed by another sample; [ ] = remark or other dose. Most compounds without a hit are left out; they make up all but 13% or so of the library. Unless noted, calls follow the shape of the dose curve; as a rule, active = well fitted inhibition curve with a large enough effect; inconclusive = small, poorly fitted or top-dose-only effect, or another doubt; inactive = no such curve, though single readings can be large or run the other way.

SMILES	Pf growth 96h	HCV inh	HCMV antiviral	Pf growth 48h
CC(=O)c1c(C)[nH]c(C(=O)CSc2nnc(-c3ccccc3)o2)c1C	?	8.9µM	–	?
Cc1nn2c(=O)cc(COC(=O)c3ccc(NC(=O)c4cccs4)cc3)nc2s1	·	·	-100	·
Cc1ccc(-c2nc3ccccc3c(=O)n2-c2cccc(C)n2)cc1	–	–	-84.9	–
COc1cc2oc(=O)c(CC(=O)N3CCCCC3)c(C)c2cc1Cl	·	·	–	·
O=C(NC1CCCCC1)c1cccc2c1C(=O)c1ccc(N3CCC(Cc4ccccc4)CC3)cc1S2(=O)=O	·	–	–	·
Nc1nonc1C(=O)NCCNCc1c(OCc2ccccc2F)ccc2ccccc12	·	14µM	–	4.7µM
COC(=O)C1=C(c2ccc(F)cc2OCc2ccccc2)C[C@@H]2CC[C@H]1N2C(=O)NCCOc1ccccc1	?	?	–	5.9µM
CCCOc1ccccc1/C=C1\SC(N)=NC1=O	12µM	–	-64	?
Cc1ccc(-n2cc(CCCCCCCCC(=O)O)nn2)cc1	5.9µM	–	–	–
CN(Cc1ccccc1)C(=O)c1ccc2c(c1)N(Cc1ccccc1F)C(=O)c1ccccc1S2(=O)=O	·	·	–	·
O=S(=O)(Nc1ccc(Cl)cc1)c1cccc(S(=O)(=O)c2ccc(Cl)c(Cl)c2)c1	·	·	–	·
O=C(CSc1nc(-c2ccco2)cc(C(F)(F)F)n1)NC1CCCC1	–	?	-68	·
Cc1nn2c(=O)cc(COC(=O)c3cccc(NC(=O)c4ccc(C(C)(C)C)cc4)c3)nc2s1	·	·	–	·
CCc1ccc(C2c3[nH]c4ccccc4c3CCN2C(=O)c2cc(C)nn2C)cc1 (stereo unspecified)	–	?	–	?
CCOc1cc(C2CC(=O)Nc3nc(SCc4ccccc4)[nH]c(=O)c32)ccc1O (stereo unspecified)	·	·	–	·
CNC(=O)C1CCC(Cn2c(=O)c3sccc3n(CC(=O)Nc3cc(F)ccc3F)c2=O)CC1 (stereo unspecified)	·	·	–	·
C=CCNC(=S)NNC(=O)c1ccc(Br)cc1	–	–	–	–
COc1cccc(Cn2c(CNS(=O)(=O)c3ccc(C(C)(C)C)cc3)nc3cccnc32)c1	·	·	–	·
Nc1nc(-c2ccc(F)cc2)cc(C(F)(F)F)n1	·	?	–	–
Cc1cc(C)c2c(C)c(C(=O)N3CCC(c4nc5ccccc5s4)CC3)oc2c1	·	·	–	·
COc1ccc(-c2nc3c(C(=O)NCCN(C)C)cccc3c3ccccc23)cc1	·	?	–	·
Cc1n[nH]c(C)c1CCN(C)Cc1cn(C)nc1-c1ccc2c(c1)OCCO2	1.3µM	–	–	–
COC(=O)C1(C)CN(S(=O)(=O)c2ccc(C)cc2)c2cc(OC)ccc2C1=O (stereo unspecified)	?	–	–	?
Cc1cc(C)cc(NC(=O)Cn2nnc(-c3ccccc3F)n2)c1	·	·	–	·
Cc1nc(-c2ccc(F)cc2)sc1CCNC(=O)c1ccco1	·	·	–	·
SMILES	Pf growth 96h	HCV inh	HCMV antiviral	Pf growth 48h
Cc1cccc(N2CCN(C(=O)CCS(=O)(=O)c3ccc4c(c3)oc(=O)n4C)CC2)c1C	9.3µM	11µM	-62!	13µM
COc1ccc(C(C)=O)cc1COC(=O)c1ccc(C)c(S(=O)(=O)N2CCOCC2)c1	9.3µM	?	–	9.3µM
O=C(CS(=O)(=O)c1cccc2nsnc12)NCc1ccccc1	·	·	–	·
Cc1nn(C(C)C)c(C)c1CN1CCCC(C(=O)c2cccc(OC(C)C)c2)C1 (stereo unspecified)	11.7µM	?	–	?
O=C(NC(=S)Nc1cccc(F)c1)c1cccc([N+](=O)[O-])c1	–	–	–	–
CC(C)N(C(=O)Cn1cc(SCC(=O)Nc2ccccc2C(F)(F)F)c2ccccc21)C(C)C	·	·	–	·
O=C(CCCN1CCC(O)(c2ccc(Br)cc2)CC1)c1ccc(F)cc1	4.05µM	?	–	8.28µM
COc1ccccc1NC(c1cccnc1)c1ccc2cccnc2c1O (stereo unspecified)	?	?	–	?
CN1CCN(c2nc(-c3cccs3)cc(C(F)(F)F)n2)CC1	–	2.8µM	–	?
COc1ccc(CCNC(=O)CSc2nc(O)cc(=O)[nH]2)cc1OC	–	–	–	3.3µM
COc1ccc(-n2cc(-c3ccccc3)nc2SC)cc1	–	?	–	–
COc1ccc(OCC(=O)Nc2cccc(-c3nc4ccccc4s3)c2C)cc1	·	·	–	·
COc1cc(NC(=O)C2CCCCC2)c2ncccc2c1	?	10µM	–	·
O=C(/C=C1\NC2(CCCC2)Cc2ccccc21)C(=O)N/N=C/c1ccccc1O	–	?	-71	–
COc1ccc(OC)c(NC(=O)C2CCCCC2)c1	–	?	–	–
Cc1cnccc1NC(=O)c1cccs1	–	–	-62	–
C/C(Cn1nnc([N+](=O)[O-])n1)=N\NC(=O)c1cccc(Cl)c1	11.7µM	?	–	?
CCCOc1ccc(-c2nc(N3CCN(C)CC3)c3ccccc3n2)cc1	?	?	–	–
CC1(C)Cc2c(sc(NC(=O)c3ccco3)c2C#N)CO1	·	–	–	–
COc1ccc(NS(=O)(=O)c2cc(NC(=O)c3cccc(OCc4c(C)noc4C)c3)ccc2OC)cc1	6.6µM	?	-65	9.3µM
N#Cc1ccc2c(c1)C[C@]1(CCCCN3C(=O)c4ccccc4C3=O)Oc3c(c(=O)oc4ccc(F)cc34)C2O1	?	·	·	1.9µM
COc1cc([C@@H]2c3cc4c(cc3[C@@H](O[C@@H]3O[C@@H]5CO[C@@H](C)O[C@H]5[C@H](O)[C@H]3O)[C@H]3COC(=O)[C@H]23)OCO4)cc(OC)c1O	·	?	-99	·
O=S(=O)(/C(=C/c1ccc(C(F)(F)F)cc1)c1nc2ccccc2[nH]1)c1ccccc1	1.7µM	11µM	-104	4.1µM
COc1ccc(C(=O)C2CCCN(Cc3cccn3-c3nccs3)C2)cc1OC (stereo unspecified)	?	?	–	?
Cc1nsc2c1ccc1ccccc12	–	–	–	–
SMILES	Pf growth 96h	HCV inh	HCMV antiviral	Pf growth 48h
CCCCOc1nc2ccccc2nc1C(C#N)C(=O)NC1CCCCC1 (stereo unspecified)	1.5µM	–	?	–
CCc1nc2ccc(C(=O)Nc3ccc(OC)c(OC)c3)cn2c1N(C)Cc1ccc(OC)cc1	·	·	–	·
CCN(CC)S(=O)(=O)c1ccc2nc(NC(=O)c3cncc(Br)c3)sc2c1	·	·	–	·
CN(C)c1ccc(NC(=O)c2cccc(C(=O)Nc3ccc(N(C)C)cc3)n2)cc1	8.3µM	?	–	?
CC(=O)c1ccc(NC(=O)C2=CC(c3ccc(C)cc3)=NS(=O)(=O)N2C)cc1	·	·	–	·
CC(=O)Nc1ccc(NC(=O)Cn2cc3c(n2)CCCCC3)cc1	·	·	–	·
CCc1ccccc1Nc1nn2c(=O)c3ccc(C(=O)NCCCOC(C)C)cc3nc2s1	?	·	–	13µM

Bioassay records: PubChem BioAssay, National Center for Advancing Translational Sciences (NCATS)
